FBW7 act: human FBW7 E3 ligase activation, primary screen. Q969H0. AlphaScreen FBW7–phospho-cyclin E peptide binding, activator screen. normalized activity (activation), % at 26.1 µM. 0.13% of 650,000 active. AID 1259310; in the data active = normalized activity above about 1.9%;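 also: purified mutant Fbw7 with reduced substrate affinity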
MITF primary: blocks human microphthalmia-associated transcription factor | AlphaScreen MITF homodimerization, bead proximity signal | inhibition, % at 2.6 µM | 0.91% of 650,000 active; in the data active = inhibition above about 50%
GPR151 ag: activates the human receptor GPR151; Q8TDV0; PathHunter beta-arrestin GPR151 cells, luminescence; activation, % at 11.2 µM; 1% of 650,000 active; AID 1508602; in the data active = activation above about 4.9%
Target sequence (Q8TDV0 whole entry, looked up): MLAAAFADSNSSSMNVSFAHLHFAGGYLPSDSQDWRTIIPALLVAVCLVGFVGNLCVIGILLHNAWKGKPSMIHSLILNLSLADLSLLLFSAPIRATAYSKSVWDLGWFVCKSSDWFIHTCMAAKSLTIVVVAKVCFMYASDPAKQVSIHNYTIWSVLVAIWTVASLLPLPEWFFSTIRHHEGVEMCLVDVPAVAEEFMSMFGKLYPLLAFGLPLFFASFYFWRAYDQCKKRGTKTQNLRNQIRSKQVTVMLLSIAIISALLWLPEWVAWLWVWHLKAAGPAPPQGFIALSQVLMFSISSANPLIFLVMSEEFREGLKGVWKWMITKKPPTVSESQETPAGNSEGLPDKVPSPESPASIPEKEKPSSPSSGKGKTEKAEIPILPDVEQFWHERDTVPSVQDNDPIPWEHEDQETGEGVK
TEAD-YAP inh: TEAD-YAP interaction inhibition. AID 1259422. HEK-TIYL cells, TEAD-Gal4/YAP UAS-luciferase luminescence. inhibition, % at 9.12 µM. 1.4% of 640,000 active; in the data active = inhibition above about 32%
A number is an active result; n = inactive; x = not tested or not shown; ! = a repeat was not active. This is a sample that favours compounds with a hit; in the whole collection about 3.5% have one here.

SMILES	FBW7 act	MITF primary	GPR151 ag	TEAD-YAP inh
Cc1ccc(C2C(C#N)=C(N)N(N(C)C)C3=C2C(=O)CC(c2ccccc2)C3)cc1 (stereo not drawn)	n	n	n	n
Cc1ccccc1NS(=O)(=O)c1ccc(N2CCCC2=O)cc1	n	n	n	47
Cc1cccc(-c2nnc(NC(=O)c3ccccc3F)s2)c1	1.9	n	n	n
COc1ccccc1C(=O)Nn1c(-c2ccc(C(C)(C)C)cc2)nc2ccccc2c1=O	n	n	n	39.7
CCNS(=O)(=O)c1cc(Cl)ccc1OCC	n	n	n	n
Cc1c(C#N)c(O)n(CCO)c(=O)c1N=Nc1ccccc1C(=O)O	n	n	n	n
CC1(C)CC(=O)C2=C(C1)OC1=C(C(=O)CC(C)(C)C1)C2c1cc(C(C)(C)C)c(O)c(C(C)(C)C)c1	n	n	n	n
c1cc(-n2cnc3c(Nc4ccc5c(c4)OCO5)nc(NCc4ccc5c(c4)OCO5)nc32)cs1	n	n	n	n
COCc1cc(C(C)=O)ccc1OCC(=O)Nc1ccc(Cl)cc1	n	n	n	n
Cc1ccc(-c2ncn(-c3ccc(Nc4ncc5ccc(-c6cn[nH]c6C)cc5n4)cc3)n2)cn1	n	n	n	43
CCOC(=O)c1ccc(NC(=O)C(=O)Nc2ccc(C(=O)OCC)cc2)cc1	n	n	n	n
COc1cc(/C=C2\N=C(c3ccccc3F)OC2=O)cc(Br)c1OC(C)=O	n	n	n	n
O=C(N/N=C\c1c(O)ccc2ccccc12)c1ccccc1O	n	n	n	81
Cc1cccc(N(C)C(=O)CC(C)S(=O)(=O)c2cc3c(cc2C)NC(=O)CO3)c1 (stereo not drawn)	n	n	n	n
COc1ccc(-c2nc3s/c(=C\c4ccccc4F)c(=O)n3n2)cc1	n	n	n	n
CCOc1cc(/C=C2\C(=O)ON=C2C)cc(Br)c1OCC	n	n	n	n
O=C(c1cc2n(n1)C(C(F)(F)F)CC(c1ccc(Cl)cc1)N2)N1CCN(c2cccc(Cl)c2)CC1 (stereo not drawn)	n	n	n	n
COC(=O)C1=C(C)NC2=C(C(=O)CC(C)(C)C2)C1c1c(F)cccc1F (stereo not drawn)	n	n	n	n
CC(=O)N1C(=S)NC(=O)/C1=C/c1cc2cc(C)ccc2nc1N1CCOCC1	n	n	n	38
O=C(N/N=C/c1cc(I)ccc1O)c1ccccc1O	n	n	n	67
COc1ccc(/C=C/c2cc(C(=O)O)c3ccccc3n2)cc1	n	n	n	60
CCOC(=O)C1=C(C)N=c2s/c(=C/c3cc(OC)c(OC)cc3Br)c(=O)n2C1c1ccc(N(C)C)cc1 (stereo not drawn)	n	n	n	n
CCOc1ccc(-n2nnnc2-c2nc3ccccc3s2)cc1	n	n	n	42
COC(=O)c1cc(COC(=O)c2cccc(S(=O)(=O)NCc3ccccc3)c2)oc1C	n	n	n	n
Cc1ccc(O)c(NC(=O)c2ccc(N3C(=O)c4ccc([N+](=O)[O-])cc4C3=O)cc2)c1	n	n	n	55
SMILES	FBW7 act	MITF primary	GPR151 ag	TEAD-YAP inh
COc1cc(/C=C2\SC(N3CCOCC3)=NC2=O)ccc1O	n	n	n	53.6
CC(=O)NC(CC(C)C)c1nnc2n1CCN(C/C=C/c1ccco1)CC2 (stereo not drawn)	n	n	n	n
COc1ccc(/C(C)=N\NC(=O)c2cc(-c3c(C)nn(-c4ccccc4)c3C)n[nH]2)cc1	n	n	n	44.4
Oc1cccc(-c2cnc3c(N4CCOCC4)nccn23)c1	n	n	n	80
CCCOC(=O)c1cccc(NC(=O)COc2ccccc2Cl)c1	n	n	n	45
COC(=O)C(NC(=O)c1ccccc1)c1ccccc1 (stereo not drawn)	n	n	n	n
CC(=O)c1ccc(N=c2oc3cc(O)ccc3cc2C(N)=O)cc1	n	n	n	60
COc1ccc(-c2noc(CCl)n2)cc1	n	n	n	n
CCOc1ccc(Nc2nc(-c3sc(NC(=O)CC)nc3C)cs2)cc1	n	n	n	48
OCc1ccccc1-c1cnc2c(Nc3ccc4[nH]ccc4c3)nccn12	n	n	n	92.8
CCOC(=O)c1c(-c2ccccc2)oc2ccc(NS(=O)(=O)c3ccc(OC)cc3)cc12	n	n	n	57
CC1(C)c2ssc(=S)c2-c2ccccc2N1C(=O)c1ccccc1	n	n	n	57
CCOc1ccccc1N1C(=NC(C)=O)SC2CS(=O)(=O)CC21 (stereo not drawn)	n	n	n	n
COC(=O)c1cc(Nc2cccc(OC)c2)c2cc(Cl)ccc2n1	n	n	n	38
COCCNC(=O)C(Cc1ccccc1)NS(=O)(=O)c1ccc(Br)cc1 (stereo not drawn)	n	n	n	n
Cc1ccc(-c2nc(N)sc2-c2ccc([N+](=O)[O-])cc2)cc1	n	n	n	37.0
COc1ccc(-c2csc(NC(=O)CCn3c(=O)oc4ccccc43)n2)cc1	n	n	n	n
N#Cc1ccccc1Nc1cc(NC(=O)Cc2ccc([N+](=O)[O-])cc2)ncc1C(F)(F)F	n	n	n	40
Cc1cc2nc(-c3cc(N)ccc3O)oc2cc1C	n	n	n	65
CCOc1ccc(C(=O)/C=C/c2cc(OC)c(OC)c(OC)c2)cc1	n	n	n	40
CC(=O)Nc1ccc(-c2cn3c4c(sc3n2)CCCC4)cc1	n	n	n	n
Cc1cc(C)c2oc(-c3ccc(N)cc3O)nc2c1	n	n	n	37
CC(=O)Nc1ccc(NC(=O)c2cc3c(=O)n4ccccc4nc3n2C)cc1	n	n	n	n
CCOC(=O)c1c(NC(=O)c2cc(-c3cccs3)on2)sc(C(C)=O)c1C	n	n	n	n
CNC1=C(N(Cc2ccc(Cl)c(Cl)c2)C(C)=O)C(=O)c2ccccc2C1=O	n	n	n	83.4
SMILES	FBW7 act	MITF primary	GPR151 ag	TEAD-YAP inh
CCCCC/C=C\C/C=C\C/C=C\C=C\C(O)CCCC(=O)OC (stereo not drawn)	x	n	n	x
COc1ccc(-c2cc3nc(C)c(CCC(=O)O)c(C)n3n2)c(OC)c1	n	n	n	39
COc1cc(C=O)ccc1OC(=O)c1cccc([N+](=O)[O-])c1	n	n	n	n
CCC1(C)Cc2c(sc3nc(SCC(=O)O)[nH]c(=O)c23)CO1 (stereo not drawn)	n	n	n	n
CCCOc1ccc(N2C(=O)CC(NCCc3c(C)n(C)c4ccccc34)C2=O)cc1 (stereo not drawn)	n	n	n	n
O=C(CCC(=O)Nc1cc(C(F)(F)F)ccc1Cl)N/N=C\c1ccc(O)cc1O	n	n	n	44
COc1cc(/C=C/C(=O)N2CCC=CC2=O)cc(OC)c1OC	n	n	n	78
Fc1ccc(-c2cc(C(F)(F)F)nc(NCc3cccnc3)n2)cc1	n	n	n	40.0
Fc1cnc(Nc2ccc(Cn3cccn3)cc2)nc1-c1cc(N2CCOCC2)cc(C(F)(F)F)c1	n	n	n	n
COc1cccc(Nc2cc(N3CCCCC3C)c3noc4c3c2C(=O)c2ccccc2-4)c1 (stereo not drawn)	n	69	n	n
Cc1cc(NC(=O)C2CCN(C(=O)Cc3cn(C)c4ccccc34)CC2)no1	n	n	n	n
CCOC(=O)c1c(NS(=O)(=O)c2ccc(C)cc2)sc(C)c1C	n	n	n	n
O=c1c(-c2ccc(O)cc2)coc2cc(O)ccc12	n	n	n	73.2!
Cc1ccc(NC(=O)c2cc(Cl)ccc2[N+](=O)[O-])c(C(=O)c2ccccc2)c1	n	n	n	n
COc1ccc(/C=C/C(=O)N(Cc2ccccc2)Cc2ccccc2)cc1	n	n	n	n
COc1ccc(C2C(C(C)=O)=C(C)N=c3s/c(=C/c4ccc(OCc5cccc6ccccc56)cc4)c(=O)n32)cc1 (stereo not drawn)	n	n	n	n

High-throughput results as filed in PubChem.
